This note sets out measurements from PubChem BioAssay (EPA / NIEHS).

Several values for one entry are separate records, joined by “and”; a condition that tells them apart may be missing. Identical values can stand only once. Activity calls are given as the source filed them. The calls were made as follows: active = hit-call score of the fitted dose curve at least 0.9, where 1 is the maximum; inactive = score below 0.9.

The nature of this assay: BSK_IMphg_SRB: Viability Assessment in the BioMAP Diversity Plus: IMphg Assay (AID 2284292).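 Also: measured one day after compound addition.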 Conditions: primary human endothelial cells with macrophages. The protocol:
BSK_IMphg is a cell-based, multiplexed-readout assay that uses venular endothelial cells and macrophages, a human vascular primary cell, with measurements taken at 24 hours after chemical dosing in a microplate: 96-well plate.BSK_IMphg_SRB is an assay component measured in the BSK_IMphg assay. It measures […] related to cell death using Sulforhodamine staining technology.Data from the assay component BSK_IMphg_SRB was analyzed at the endpoint, BSK_IMphg_SRB, in the positive analysis fitting direction relative to DMSO as the negative control and baseline of activity. Using a type of viability reporter, gain or loss-of-signal activity can be used to understand protein changes. To generalize the intended target to other relatable targets, this assay endpoint is annotated to the 'cell morphology' intended target family, where the subfamily is 'cell conformation'.
The levels of cell surface (or secreted, indicated by the prefix "s") biomarker endpoints were measured by ELISA. Overt cytotoxicity to cells in confluent adherent cultures (all systems other than the BT system) was assessed by measuring total protein levels using sulforhodamine B (SRB) staining in parallel cultures at the time of biomarker measurements, indicated as SRB endpoints. For proliferation assays for adherent cell types, individual cell types are cultured at sub-confluence and relative cell numbers quantified by SRB staining at time points optimized for each system (48 h: 3C and CASM3C systems; 72 h: BT and HDF3CGF systems; 96 h: SAg system). SRB was performed by staining cells with 0.1% SRB after fixation with 10% TCA and reading wells at 560 nm.Viability and proliferation of PBMC (T cells) was quantified by Alamar Blue reduction for the SAg and BT systems. For PBMC viability (referred to as PBMC Cytotoxicity within the assay endpoint names), cells were plated (75,000/well in a 96-well plate) and then chemical samples added for 1 h before addition of activators, SEB and TSST-1 (20 ng/mL final concentration each). Cells were incubated for 90 h. Then, Alamar Blue (20 uL/well) (Invitrogen, Cat DAL1100) was added for 6 h, and the plates were read with a fluorescence microplate reader at 546/580 nm (excitation/emission). For PBMC proliferation, cells were plated and activated as above but incubated for only 16 h prior to addition of Alamar Blue. Plates were read after 6 h.
As for `CC(C)(C)C(=O)CC(=O)C(F)(F)C(F)(F)C(F)(F)F`, the outcome was inactive.
Regarding `OCC(F)(F)C(F)(F)C(F)(F)C(F)(F)C(F)(F)C(F)F`, the result was inactive.
On the same count and under the same terms, the entry for `FC1CC(F)(F)C(F)(F)C1(F)F` (stereo not given) is “inactive”; for `N=C(N)C(F)(F)C(F)(F)C(F)(F)C(F)(F)C(F)(F)C(F)(F)C(F)(F)F` it is “inactive”.
With `OCCCC(F)(F)C(F)(F)C(F)(F)C(F)(F)C(F)(F)C(F)(F)C(F)(F)F`, the AC50 was 51.8 µM (active) and 47.2 µM (active).
Consider `O=S(=O)(O)C(F)(F)C(F)(F)C(F)(F)C(F)(F)C(F)(F)C(F)(F)C(F)(F)F`, for which the outcome was inactive.
Take `O=C(CC(=O)C(F)(F)C(F)(F)F)C(F)(F)F`: the result was inactive.
Consider `FC(F)(F)C(F)(F)C(F)(F)N(C(F)(F)C(F)(F)C(F)(F)F)C(F)(F)C(F)(F)C(F)(F)F`, for which the outcome was inactive.
Still for that read-out and setting: the entry for `FC(F)(F)C(F)(F)C(F)(F)C(F)(F)C(F)(F)CCI` is “inactive”; for `FC(F)(I)C(F)(F)C(F)(F)C(F)(F)I` it is “inactive”; for `FC(F)(F)C(F)(F)C(F)(F)C(F)(F)C(F)(F)C(F)(F)C(F)(F)Br` it is “inactive”.
The same measure, in the same setting: the entry for `C=C(C)C(=O)OCCC(F)(F)C(F)(F)C(F)(F)C(F)(F)C(F)(C(F)(F)F)C(F)(F)F` is “inactive”; for `FC(F)(F)C(F)(F)C(F)(F)C(F)(F)C(F)(F)C(F)(F)C(F)(F)I` it is “inactive”.
Still for that read-out and setting: the entry for `CCO[Si](CCC(F)(F)C(F)(F)C(F)(F)C(F)(F)C(F)(F)C(F)(F)F)(OCC)OCC` is “inactive”; for `O=S(=O)(OCC(F)F)C(F)(F)F` it is “inactive”; for `O=P(O)(O)OCCC(F)(F)C(F)(F)C(F)(F)C(F)(F)C(F)(F)C(F)(F)F` it is “inactive”.
`FC(F)(F)C(F)(F)C(F)(F)C(F)(F)C(F)(F)C(F)(F)C(F)(F)C(F)(F)F`: the outcome was inactive.
Still for that read-out and setting: the entry for `O=C(O)C(F)(F)C(F)(F)C(F)(F)C(F)(F)C(F)(F)C(F)(F)C(F)(F)C(F)(F)C(F)(F)C(F)(F)C(F)(F)C(F)(F)F` is “inactive”; for `O=C(O)C(F)(F)C(F)(F)C(F)(F)C(F)(F)F` it is “inactive”; for `O=C(O)C(F)(F)C(F)(F)C(F)(F)C(F)(F)C(F)(F)C(F)(F)C(F)(F)C(F)(F)C(F)(F)C(F)(F)C(F)(F)C(F)(F)C(F)(F)F` it is “inactive”.
Regarding `O=C(O)C(F)(F)C(F)(F)C(F)(F)C(F)(F)C(F)(F)C(F)(F)C(F)(F)C(F)(F)C(F)(F)C(F)F`, the AC50 is 55.7 µM (active) and 50.4 µM (active).
`NC(=O)C(F)(F)C(F)(F)C(F)(F)C(F)(F)F`: the result was inactive.
On the same count and under the same terms, then `O=C(O)C(F)(F)C(F)(F)F`, with “inactive”.
`O=C(Cl)C(F)(F)C(F)(F)C(F)(F)C(F)(F)C(F)(F)C(F)(F)C(F)(F)C(F)(F)F`: the half-maximal activity concentration (AC50) was 54.8 µM (active) and 40 µM (active) and 47.8 µM (active).
`O=C(O)C(F)(F)C(F)(F)OC(F)(F)F`: the result was inactive.
For `C=CC(F)(F)C(F)(F)C(F)(F)C(F)(F)C(F)(F)C(F)(F)C(F)(F)C(F)(F)F`, the outcome was inactive.
On the same count and under the same terms, then `COC(=O)CCC(F)(F)C(F)(F)C(F)(F)C(F)(F)F`, with “inactive”.
Same read-out and setting: the entry for `C=CC(=O)OCC(F)(F)C(F)(F)C(F)(F)C(F)(F)COC(=O)C=C` is “inactive”; for `FC(F)(F)C(F)(F)C(F)(F)C(F)(F)CCI` it is “inactive”; for `OCCCC(F)(F)C(F)(F)C(F)(F)F` it is “inactive”.
Still for that read-out and setting: the entry for `OCC(F)(F)C(F)(F)C(F)(F)C(F)F` is “inactive”; for `C=C(C)C(=O)OCC(F)(F)C(F)(F)C(F)(F)C(F)(F)C(F)(F)C(F)(F)C(F)(F)F` it is “inactive”; for `O=C(O)C(F)(OC(F)(F)C(F)(OC(F)(F)C(F)(F)C(F)(F)F)C(F)(F)F)C(F)(F)F` (stereo not given) it is “inactive”.
Turning to `O=C(O)C(F)(F)C(F)(F)C(F)(F)F`, the result was inactive.
Still for that read-out and setting: then `FC(F)(Br)C(F)(F)C(F)(F)C(F)(F)C(F)(F)C(F)(F)Br`, with “inactive”; and `O=C(O)C(F)(OC(F)(F)C(F)(OC(F)(F)C(F)(OC(F)(F)C(F)(F)C(F)(F)F)C(F)(F)F)C(F)(F)F)C(F)(F)F` (stereo not given), with “inactive”; and `FC(F)(F)C(F)(F)C(F)(F)CI`, with “inactive”.
Still for that read-out and setting: then `O=C(O)C(F)(F)C(F)(F)C(F)F`, with “inactive”.
On to `O=C(O)C(F)(F)C(F)(F)C(F)(F)C(F)(F)C(F)(F)C(F)(F)C(F)(F)C(F)(F)Cl`, for which the AC50 is 56.6 µM (active) and 47.9 µM (active).
Consider `FC(F)(F)C(F)(F)C(F)(F)C(F)(F)C(F)(F)C(F)(F)C(F)(F)C(F)(F)CCS`, for which the result was inactive.
